# Results reported in publication PMC7862700, “An all-to-all approach to the identification of sequence-specific readers for epigenetic DNA modifications on cytosine”.
# Columns and labels:
# Assay in all cases: DAPPL (digital affinity profiling via proximity ligation, sequencing); 10 mM Tris-HCl pH 7.5, 50 mM NaCl, 1 mM DTT, 4% glycerol, room temperature, 30 min; GST-TFs on glutathione beads, 16-mer random dsDNA library, 0.1% formaldehyde crosslink after washing; high values mean tight binding
# FEV = molecular target: T1, FEV (Homo sapiens, UniProt Q99581 1-238); conditions: protein: recombinant; tags: N-terminal GST; dsDNA, one strand shown
# T1 sequence: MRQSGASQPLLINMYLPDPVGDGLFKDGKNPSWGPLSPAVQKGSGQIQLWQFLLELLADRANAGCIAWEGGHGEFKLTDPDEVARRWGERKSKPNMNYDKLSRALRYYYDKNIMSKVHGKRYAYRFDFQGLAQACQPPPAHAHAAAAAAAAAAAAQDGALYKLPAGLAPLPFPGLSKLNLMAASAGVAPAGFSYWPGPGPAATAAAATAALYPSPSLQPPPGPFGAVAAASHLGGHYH
# How it was run: (§1)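 After expression in yeast as GST fusions, human transcription factors were bound to glutathione beads, DNA-barcoded and mixed with a tag-only sample. The pools were incubated with 200 nmole of a 16-mer random double-stranded DNA library in Tris/NaCl/DTT/glycerol buffer (30 min, room temperature), washed and crosslinked with 0.1% formaldehyde. Proximity ligation with BsaI/T4 ligase ran for 1 h at 37 °C, before PCR amplification and sequencing on an Illumina NextSeq500. Binding signal is a hexamer's read frequency for a factor divided by its frequency for the tag-only sample.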
# ETV5 = ETV5 (Homo sapiens, UniProt P41161 1-510); conditions: protein: recombinant; tags: N-terminal GST; dsDNA, one strand shown
# How it was run: as §1
# HSF1 = HSF1 (Homo sapiens, UniProt Q00613 1-529); conditions: protein: recombinant; tags: N-terminal GST; chain copies: 3; dsDNA, one strand shown
# How it was run: as §1
# SPIC = molecular target: T2, SPIC (Homo sapiens, UniProt Q8N5J4 1-248); conditions: protein: recombinant; tags: N-terminal GST; dsDNA, one strand shown
# T2 sequence: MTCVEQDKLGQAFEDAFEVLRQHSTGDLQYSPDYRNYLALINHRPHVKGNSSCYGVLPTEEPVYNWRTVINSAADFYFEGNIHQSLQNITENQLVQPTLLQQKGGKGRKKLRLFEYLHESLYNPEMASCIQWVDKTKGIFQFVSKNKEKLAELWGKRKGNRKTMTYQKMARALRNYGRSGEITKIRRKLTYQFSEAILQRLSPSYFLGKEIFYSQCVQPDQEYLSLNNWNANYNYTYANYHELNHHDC
# How it was run: as §1
# ELF4 = ELF4 (Homo sapiens, UniProt Q99607 1-663); conditions: protein: recombinant; tags: N-terminal GST; dsDNA, one strand shown
# How it was run: as §1
# ELK4 = molecular target: T3, ELK4 (Homo sapiens, UniProt P28324-2 1-405); conditions: protein: recombinant; tags: N-terminal GST; dsDNA, one strand shown
# T3 sequence: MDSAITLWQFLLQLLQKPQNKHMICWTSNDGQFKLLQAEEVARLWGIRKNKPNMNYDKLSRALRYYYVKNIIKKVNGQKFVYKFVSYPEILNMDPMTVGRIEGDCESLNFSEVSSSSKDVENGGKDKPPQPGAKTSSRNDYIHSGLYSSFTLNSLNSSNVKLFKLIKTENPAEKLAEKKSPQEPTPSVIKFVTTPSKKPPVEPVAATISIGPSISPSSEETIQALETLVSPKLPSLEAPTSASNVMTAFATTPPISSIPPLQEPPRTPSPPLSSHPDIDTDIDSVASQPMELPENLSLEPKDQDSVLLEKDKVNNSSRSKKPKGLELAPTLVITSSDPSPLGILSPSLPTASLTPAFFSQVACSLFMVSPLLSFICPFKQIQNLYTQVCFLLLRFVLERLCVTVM
# How it was run: as §1
# ETV2 = molecular target: T4, ETV2 (Homo sapiens, UniProt O00321 1-342); conditions: protein: recombinant; tags: N-terminal GST; dsDNA, one strand shown
# T4 sequence: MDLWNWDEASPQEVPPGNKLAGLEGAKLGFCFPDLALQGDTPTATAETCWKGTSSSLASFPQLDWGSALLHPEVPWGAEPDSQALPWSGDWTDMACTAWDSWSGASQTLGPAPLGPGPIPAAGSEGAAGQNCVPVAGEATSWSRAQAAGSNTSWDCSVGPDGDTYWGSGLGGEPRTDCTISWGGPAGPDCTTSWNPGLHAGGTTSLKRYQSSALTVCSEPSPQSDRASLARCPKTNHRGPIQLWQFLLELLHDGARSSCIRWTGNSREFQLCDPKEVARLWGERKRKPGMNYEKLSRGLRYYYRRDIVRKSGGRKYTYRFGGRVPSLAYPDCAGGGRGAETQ
# How it was run: as §1
# ELF3 = molecular target: T5, ELF3 (Homo sapiens, UniProt P78545 1-371); conditions: protein: recombinant; tags: N-terminal GST; dsDNA, one strand shown
# T5 sequence: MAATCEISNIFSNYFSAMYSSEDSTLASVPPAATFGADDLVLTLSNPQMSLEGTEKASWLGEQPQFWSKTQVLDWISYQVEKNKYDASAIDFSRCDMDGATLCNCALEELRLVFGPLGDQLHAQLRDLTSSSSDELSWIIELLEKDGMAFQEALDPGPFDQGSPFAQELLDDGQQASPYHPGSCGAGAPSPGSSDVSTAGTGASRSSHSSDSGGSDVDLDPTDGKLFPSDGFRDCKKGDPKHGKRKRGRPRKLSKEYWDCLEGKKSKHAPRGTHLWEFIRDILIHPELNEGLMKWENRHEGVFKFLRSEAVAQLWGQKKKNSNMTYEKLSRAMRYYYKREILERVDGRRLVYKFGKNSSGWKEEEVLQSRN
# How it was run: as §1
# CRX = CRX (Homo sapiens, UniProt O43186 1-299); conditions: protein: recombinant; tags: N-terminal GST; dsDNA, one strand shown
# How it was run: as §1
# ETV1 = ETV1 (Homo sapiens, UniProt P50549 1-477); conditions: protein: recombinant; tags: N-terminal GST; dsDNA, one strand shown
# How it was run: as §1
# ERF = molecular target: T6, ERF (Homo sapiens, UniProt P50548 1-548); conditions: protein: recombinant; tags: N-terminal GST; dsDNA, one strand shown
# T6 sequence: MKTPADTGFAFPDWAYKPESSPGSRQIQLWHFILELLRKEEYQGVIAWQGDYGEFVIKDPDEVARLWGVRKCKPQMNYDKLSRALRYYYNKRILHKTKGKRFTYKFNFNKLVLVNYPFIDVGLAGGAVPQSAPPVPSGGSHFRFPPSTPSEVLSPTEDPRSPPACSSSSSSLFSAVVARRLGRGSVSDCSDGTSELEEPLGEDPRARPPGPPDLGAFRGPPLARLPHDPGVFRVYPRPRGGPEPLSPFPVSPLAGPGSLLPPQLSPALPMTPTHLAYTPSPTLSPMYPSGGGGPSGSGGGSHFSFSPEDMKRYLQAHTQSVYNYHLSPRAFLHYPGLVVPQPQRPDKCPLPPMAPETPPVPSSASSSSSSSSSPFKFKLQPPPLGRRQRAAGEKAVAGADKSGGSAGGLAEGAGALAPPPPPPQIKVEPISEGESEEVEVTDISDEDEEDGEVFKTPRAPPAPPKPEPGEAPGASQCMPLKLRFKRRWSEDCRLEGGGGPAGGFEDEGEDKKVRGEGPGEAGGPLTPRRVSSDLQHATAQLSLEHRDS
# How it was run: as §1
# ETV3L = molecular target: T7, ETV3L (Homo sapiens, UniProt Q6ZN32 1-361); conditions: protein: recombinant; tags: N-terminal GST; dsDNA, one strand shown
# T7 sequence: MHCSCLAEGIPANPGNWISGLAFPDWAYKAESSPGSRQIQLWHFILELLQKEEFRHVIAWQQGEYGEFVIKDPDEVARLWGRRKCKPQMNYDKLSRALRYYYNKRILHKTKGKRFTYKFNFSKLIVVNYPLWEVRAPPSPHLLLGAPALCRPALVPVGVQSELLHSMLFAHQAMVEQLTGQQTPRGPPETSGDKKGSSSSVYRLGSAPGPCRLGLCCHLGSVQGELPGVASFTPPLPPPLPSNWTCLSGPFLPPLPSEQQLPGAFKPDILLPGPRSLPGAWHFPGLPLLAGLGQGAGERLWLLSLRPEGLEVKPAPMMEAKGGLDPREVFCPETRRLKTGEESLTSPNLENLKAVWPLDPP
# How it was run: as §1
# ETS2 = molecular target: T8, ETS2 (Homo sapiens, UniProt P15036 1-469); conditions: protein: recombinant; tags: N-terminal GST; dsDNA, one strand shown
# T8 sequence: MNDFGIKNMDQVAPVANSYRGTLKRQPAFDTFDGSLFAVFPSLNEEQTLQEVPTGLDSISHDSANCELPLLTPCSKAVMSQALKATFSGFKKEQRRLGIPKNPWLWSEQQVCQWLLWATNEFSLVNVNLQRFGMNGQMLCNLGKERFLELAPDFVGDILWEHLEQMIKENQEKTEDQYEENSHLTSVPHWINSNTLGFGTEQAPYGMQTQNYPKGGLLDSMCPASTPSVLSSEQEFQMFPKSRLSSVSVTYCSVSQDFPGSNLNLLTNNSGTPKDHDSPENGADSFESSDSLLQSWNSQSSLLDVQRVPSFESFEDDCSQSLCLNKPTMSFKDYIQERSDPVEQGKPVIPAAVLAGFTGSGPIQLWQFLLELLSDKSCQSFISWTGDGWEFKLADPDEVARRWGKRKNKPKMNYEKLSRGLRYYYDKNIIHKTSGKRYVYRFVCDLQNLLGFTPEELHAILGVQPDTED
# How it was run: as §1
# SPDEF = molecular target: T9, SPDEF (Homo sapiens, UniProt O95238 1-335); conditions: protein: recombinant; tags: N-terminal GST; dsDNA, one strand shown
# T9 sequence: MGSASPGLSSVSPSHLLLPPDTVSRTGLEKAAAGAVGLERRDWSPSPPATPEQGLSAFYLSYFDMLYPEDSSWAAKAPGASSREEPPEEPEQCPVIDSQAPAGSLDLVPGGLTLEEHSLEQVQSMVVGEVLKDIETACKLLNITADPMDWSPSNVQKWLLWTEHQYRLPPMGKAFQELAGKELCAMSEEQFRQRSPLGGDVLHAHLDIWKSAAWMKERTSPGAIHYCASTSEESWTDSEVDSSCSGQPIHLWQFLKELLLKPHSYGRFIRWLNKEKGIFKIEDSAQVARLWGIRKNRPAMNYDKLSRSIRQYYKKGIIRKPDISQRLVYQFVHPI
# How it was run: as §1
# ETV7 = molecular target: T10, ETV7 (Homo sapiens, UniProt Q9Y603 1-341); conditions: protein: recombinant; tags: N-terminal GST; dsDNA, one strand shown
# T10 sequence: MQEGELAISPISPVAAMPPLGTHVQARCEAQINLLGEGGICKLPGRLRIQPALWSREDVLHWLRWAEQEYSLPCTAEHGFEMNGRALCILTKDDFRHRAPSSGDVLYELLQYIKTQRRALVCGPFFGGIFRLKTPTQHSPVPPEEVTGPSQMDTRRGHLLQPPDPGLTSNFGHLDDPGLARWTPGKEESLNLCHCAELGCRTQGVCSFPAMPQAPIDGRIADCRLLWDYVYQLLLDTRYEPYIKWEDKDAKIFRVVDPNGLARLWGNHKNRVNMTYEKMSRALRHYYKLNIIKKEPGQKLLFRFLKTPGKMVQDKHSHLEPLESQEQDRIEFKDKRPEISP
# How it was run: as §1
# ELF5 = molecular target: T11, ELF5 (Homo sapiens, UniProt Q9UKW6-2 1-255); conditions: protein: recombinant; tags: N-terminal GST; dsDNA, one strand shown
# T11 sequence: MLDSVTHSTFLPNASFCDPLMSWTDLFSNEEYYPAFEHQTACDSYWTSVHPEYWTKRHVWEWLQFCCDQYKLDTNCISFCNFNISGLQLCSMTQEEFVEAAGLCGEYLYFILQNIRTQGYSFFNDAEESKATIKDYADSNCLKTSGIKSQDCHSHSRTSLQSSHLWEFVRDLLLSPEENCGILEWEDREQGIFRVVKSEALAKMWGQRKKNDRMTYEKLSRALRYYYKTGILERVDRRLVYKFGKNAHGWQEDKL
# How it was run: as §1
# ETV3 = molecular target: T12, ETV3 (Homo sapiens, UniProt P41162-2 1-143); conditions: protein: recombinant; tags: N-terminal GST; dsDNA, one strand shown
# T12 sequence: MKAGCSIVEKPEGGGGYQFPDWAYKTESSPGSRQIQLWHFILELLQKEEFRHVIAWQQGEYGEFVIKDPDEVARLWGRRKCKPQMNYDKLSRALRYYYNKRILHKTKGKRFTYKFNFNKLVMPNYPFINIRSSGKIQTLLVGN
# How it was run: as §1
# ETV6 = ETV6 (Homo sapiens, UniProt P41212 1-452); conditions: protein: recombinant; tags: N-terminal GST; dsDNA, one strand shown
# How it was run: as §1
# Chain of ETV6 (P41212 whole entry): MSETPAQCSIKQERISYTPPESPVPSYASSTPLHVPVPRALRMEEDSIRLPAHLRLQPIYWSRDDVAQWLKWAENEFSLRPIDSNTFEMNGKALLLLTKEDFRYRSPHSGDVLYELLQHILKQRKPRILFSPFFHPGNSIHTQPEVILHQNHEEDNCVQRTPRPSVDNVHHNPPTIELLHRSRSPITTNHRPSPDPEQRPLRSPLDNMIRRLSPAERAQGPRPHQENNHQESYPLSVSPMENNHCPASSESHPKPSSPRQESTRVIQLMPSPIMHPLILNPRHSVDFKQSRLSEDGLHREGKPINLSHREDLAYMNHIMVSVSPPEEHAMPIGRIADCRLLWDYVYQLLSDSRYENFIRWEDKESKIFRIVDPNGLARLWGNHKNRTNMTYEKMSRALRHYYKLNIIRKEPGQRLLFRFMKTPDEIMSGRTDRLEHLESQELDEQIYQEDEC
# Chain of CRX (O43186 whole entry): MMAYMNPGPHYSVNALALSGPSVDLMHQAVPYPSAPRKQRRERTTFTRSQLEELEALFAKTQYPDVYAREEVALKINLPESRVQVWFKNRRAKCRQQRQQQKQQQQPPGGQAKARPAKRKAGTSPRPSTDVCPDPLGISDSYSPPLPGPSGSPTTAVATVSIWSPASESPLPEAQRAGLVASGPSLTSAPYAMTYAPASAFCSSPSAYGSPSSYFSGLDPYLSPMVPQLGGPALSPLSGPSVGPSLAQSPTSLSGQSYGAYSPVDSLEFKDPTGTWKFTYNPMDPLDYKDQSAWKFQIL
# Chain of ETV1 (P50549 whole entry): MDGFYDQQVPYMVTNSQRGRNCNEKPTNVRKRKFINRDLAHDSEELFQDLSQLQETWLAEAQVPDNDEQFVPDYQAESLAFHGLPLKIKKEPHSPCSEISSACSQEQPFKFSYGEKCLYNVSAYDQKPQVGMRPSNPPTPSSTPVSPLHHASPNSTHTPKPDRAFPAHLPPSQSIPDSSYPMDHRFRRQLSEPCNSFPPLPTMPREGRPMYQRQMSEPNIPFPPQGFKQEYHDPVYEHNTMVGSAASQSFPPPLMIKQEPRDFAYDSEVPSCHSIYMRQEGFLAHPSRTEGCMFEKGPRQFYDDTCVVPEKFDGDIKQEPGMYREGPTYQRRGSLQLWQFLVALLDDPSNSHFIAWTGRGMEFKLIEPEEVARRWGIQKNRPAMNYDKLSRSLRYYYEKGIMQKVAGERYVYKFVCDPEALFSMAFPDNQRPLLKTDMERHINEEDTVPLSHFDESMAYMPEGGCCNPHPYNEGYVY
# Chain of ETV5 (P41161 whole entry): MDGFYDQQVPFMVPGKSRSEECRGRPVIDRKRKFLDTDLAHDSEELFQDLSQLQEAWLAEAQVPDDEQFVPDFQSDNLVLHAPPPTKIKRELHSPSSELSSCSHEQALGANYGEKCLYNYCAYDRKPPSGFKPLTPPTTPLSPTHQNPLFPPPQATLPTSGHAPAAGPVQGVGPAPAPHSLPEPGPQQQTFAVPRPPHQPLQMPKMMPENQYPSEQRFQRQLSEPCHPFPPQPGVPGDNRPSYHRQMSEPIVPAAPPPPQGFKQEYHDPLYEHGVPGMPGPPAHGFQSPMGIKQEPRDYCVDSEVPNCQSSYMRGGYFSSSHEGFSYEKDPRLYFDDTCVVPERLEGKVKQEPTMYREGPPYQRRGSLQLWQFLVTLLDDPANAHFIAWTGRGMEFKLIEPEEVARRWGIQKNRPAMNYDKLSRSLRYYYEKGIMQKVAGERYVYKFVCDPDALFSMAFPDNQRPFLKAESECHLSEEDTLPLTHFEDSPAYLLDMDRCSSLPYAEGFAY
# Chain of ELF4 (Q99607 whole entry): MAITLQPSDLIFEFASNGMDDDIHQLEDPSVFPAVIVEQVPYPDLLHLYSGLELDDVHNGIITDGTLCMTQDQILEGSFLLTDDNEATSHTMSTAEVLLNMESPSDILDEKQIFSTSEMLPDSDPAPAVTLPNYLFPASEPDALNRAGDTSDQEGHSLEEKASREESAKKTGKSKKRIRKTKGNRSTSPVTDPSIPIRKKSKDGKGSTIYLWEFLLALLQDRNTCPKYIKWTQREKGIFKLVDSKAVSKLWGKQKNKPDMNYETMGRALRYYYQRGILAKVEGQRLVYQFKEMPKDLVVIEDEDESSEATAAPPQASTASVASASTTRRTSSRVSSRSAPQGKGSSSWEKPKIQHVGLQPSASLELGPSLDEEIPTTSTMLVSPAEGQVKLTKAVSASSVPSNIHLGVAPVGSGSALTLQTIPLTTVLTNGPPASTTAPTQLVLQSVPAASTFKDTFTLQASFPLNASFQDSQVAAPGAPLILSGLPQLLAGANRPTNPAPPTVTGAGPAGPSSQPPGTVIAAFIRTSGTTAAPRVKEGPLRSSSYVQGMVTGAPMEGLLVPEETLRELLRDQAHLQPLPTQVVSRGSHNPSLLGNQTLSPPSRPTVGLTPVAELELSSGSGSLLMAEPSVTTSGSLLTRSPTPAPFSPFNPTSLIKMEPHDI
# Chain of HSF1 (Q00613 whole entry): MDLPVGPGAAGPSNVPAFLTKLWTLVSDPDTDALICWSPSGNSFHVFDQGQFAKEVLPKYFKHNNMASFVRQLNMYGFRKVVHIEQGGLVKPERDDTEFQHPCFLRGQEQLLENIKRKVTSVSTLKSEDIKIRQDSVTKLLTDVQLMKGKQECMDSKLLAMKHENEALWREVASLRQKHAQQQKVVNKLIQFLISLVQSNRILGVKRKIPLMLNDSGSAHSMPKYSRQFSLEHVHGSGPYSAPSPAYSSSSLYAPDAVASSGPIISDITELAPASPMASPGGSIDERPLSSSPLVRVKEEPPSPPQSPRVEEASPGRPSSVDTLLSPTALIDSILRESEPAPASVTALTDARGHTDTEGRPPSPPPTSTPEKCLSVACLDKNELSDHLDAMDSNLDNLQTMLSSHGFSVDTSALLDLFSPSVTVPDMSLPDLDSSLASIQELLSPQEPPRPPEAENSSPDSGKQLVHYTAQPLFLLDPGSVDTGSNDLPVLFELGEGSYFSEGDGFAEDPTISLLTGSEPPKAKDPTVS
sequence,measurement,setting,value
GCTTTG,binding signal,FEV,"1.08 fold enrichment (6-mer frequency, TF over GST control)"
same,binding signal,ETV5,"1.11 fold enrichment (6-mer frequency, TF over GST control)"
same,binding signal,HSF1,"1.23 fold enrichment (6-mer frequency, TF over GST control)"
same,binding signal,SPIC,"1.22 fold enrichment (6-mer frequency, TF over GST control)"
same,binding signal,ELF4,"1.17 fold enrichment (6-mer frequency, TF over GST control)"
same,binding signal,ELK4,"1.22 fold enrichment (6-mer frequency, TF over GST control)"
same,binding signal,ETV2,"1.22 fold enrichment (6-mer frequency, TF over GST control)"
same,binding signal,ELF3,"1.16 fold enrichment (6-mer frequency, TF over GST control)"
same,binding signal,CRX,"1.49 fold enrichment (6-mer frequency, TF over GST control)"
same,binding signal,ETV1,"1.16 fold enrichment (6-mer frequency, TF over GST control)"
same,binding signal,ERF,"1.09 fold enrichment (6-mer frequency, TF over GST control)"
same,binding signal,ETV3L,"1.19 fold enrichment (6-mer frequency, TF over GST control)"
same,binding signal,ETS2,"1.16 fold enrichment (6-mer frequency, TF over GST control)"
same,binding signal,SPDEF,"1.12 fold enrichment (6-mer frequency, TF over GST control)"
same,binding signal,ETV7,"1.44 fold enrichment (6-mer frequency, TF over GST control)"
same,binding signal,ELF5,"1.13 fold enrichment (6-mer frequency, TF over GST control)"
same,binding signal,ETV3,"1.15 fold enrichment (6-mer frequency, TF over GST control)"
same,binding signal,ETV6,"1.24 fold enrichment (6-mer frequency, TF over GST control)"
